Among all 190,000 compounds or so, about 810 (0.43%) were called active. The sample holds actives, similar compounds and a random draw of the others, so the mix is not that of the screen. Unmarked numbers belong to inactive results. No stated cut-off is given here; in the data, active means inhibition above about 50%; inactive means the rest.
biological target: Mannose-6-phosphate isomerase (Homo sapiens) (UniProt P34949); test: MPI enzyme activity inhibition – biochemical, fluorescence intensity, coupled assay, primary screen (AID 1209); details: purified PMI enzyme, at 20 µM, hits give high values;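 further: plate controls were DMSO vehicle for no effect and wells lacking substrate for full effect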
Sequence (P34949 whole entry, looked up): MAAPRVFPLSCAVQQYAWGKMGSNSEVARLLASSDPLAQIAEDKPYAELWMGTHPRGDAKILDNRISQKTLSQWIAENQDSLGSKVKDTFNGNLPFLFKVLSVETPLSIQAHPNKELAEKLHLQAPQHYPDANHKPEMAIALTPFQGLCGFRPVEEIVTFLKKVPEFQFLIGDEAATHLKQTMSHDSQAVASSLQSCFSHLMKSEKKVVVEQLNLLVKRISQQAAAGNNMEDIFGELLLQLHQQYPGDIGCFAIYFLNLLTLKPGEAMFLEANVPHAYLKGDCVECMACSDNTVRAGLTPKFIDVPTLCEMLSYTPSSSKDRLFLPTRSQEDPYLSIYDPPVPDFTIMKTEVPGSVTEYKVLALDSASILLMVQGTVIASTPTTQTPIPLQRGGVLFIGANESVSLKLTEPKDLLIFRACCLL

For `CC[n+]1c(/C=C/C=C/N(C(C)=O)c2ccccc2)sc2cc(OC)ccc21`, which inhibition is on record?
The inhibition was -17.8%.

For `OC1(c2ccccc2)CCN(Cc2ccccc2)CC1`, which inhibition is on record?
The inhibition was 57.2% (active).

For `NC(=O)c1c(NC(=O)CCCn2cnc([N+](=O)[O-])n2)sc2c1CCCC2`, which inhibition is on record?
The inhibition was 55.6% (active).

How did the inhibition turn out when `CC1CCc2c(sc(NC(=O)Cn3nc(C(F)(F)F)c4c3CCCCC4)c2C#N)C1` (stereo unspecified) was run?
Its inhibition is -0.9%.

With `CCOC(=O)Cc1csc(NC(=O)CSc2nnc(-c3ccc(F)cc3)o2)n1` as the compound, how does the inhibition read?
The inhibition was -5.5%.

With `O=C(c1ccccc1)c1c(O)nc(-c2ccccc2)n(-c2ccccc2)c1=O` as the compound, how does the inhibition read?
Its inhibition is 108% (active).

With `COc1ccc(NC(=S)Nc2cccc(S(=O)(=O)N3CCCCC3)c2)cc1` as the compound, how does the inhibition read?
The inhibition was 1.3%.

Which inhibition does the source give for `CC1=C/C(=N\OS(=O)(=O)c2ccccc2)C(C)=CC1=O` here?
Its inhibition is 106% (active).

For `Cn1c(N)c(C(=O)Nc2ccc3ccccc3c2)sc1=S`, which inhibition is on record?
Its inhibition is 64.8% (active).

For `Cc1sc(NC(=O)c2ccccc2)c(C(=O)NC(C)C)c1C`, which inhibition is on record?
The inhibition was 2.2%.

With `CC1Cc2ccccc2N1C(=O)CSc1nnc(-c2ccc(S(=O)(=O)N3CCOCC3)cc2)n1C` (stereo unspecified) as the compound, how does the inhibition read?
Its inhibition is -0.3%.

For `Oc1c(CN2CCCCC2)cc(COCc2ccccc2)c2cccnc12`, which inhibition is on record?
The inhibition was 46.6%.

`C/C(=N\NC(=O)CCc1c[nH]c2ccccc12)c1ccc([N+](=O)[O-])cc1` was tested. Which inhibition did it give?
Its inhibition is 7.7%.

For `CCCC(=O)C1=C(O)C(c2cccc(Oc3ccccc3)c2)CCC1=O` (stereo unspecified), which inhibition is on record?
The inhibition was -21%.

Which inhibition does the source give for `Cc1nc2ccccc2c(C)c1C(=O)c1ccccc1` here?
The inhibition was -1.1%.

With `O=C(N/C(=C\c1cccc([N+](=O)[O-])c1)C(=O)N1CCOCC1)c1ccc([N+](=O)[O-])cc1` as the compound, how does the inhibition read?
The inhibition was 12.3%.

Which inhibition does the source give for `Nc1[nH]c(=S)[nH]c(=O)c1-c1ccccc1` here?
The inhibition was 21.9%.

`c1ccc(Nc2cccc(Nc3ccccc3)c2)cc1` was tested. Which inhibition did it give?
Its inhibition is 21%.

How did the inhibition turn out when `CC(OC(=O)/C=C/c1cccs1)C(=O)Nc1ccc(S(N)(=O)=O)cc1` (stereo unspecified) was run?
Its inhibition is -5.9%.

Which inhibition does the source give for `Cc1ccc(OC(=O)c2cccc(C(=O)Oc3ccc(C)cn3)n2)nc1` here?
The inhibition was 51.5% (active).

For `c1ccc(OCc2nnc3sc(-c4cccs4)nn23)cc1`, which inhibition is on record?
Its inhibition is 65.5% (active).

With `COc1ccc(-c2nc(CN3CCC(c4ccccc4)CC3)c(C)o2)cc1OC` as the compound, how does the inhibition read?
Its inhibition is 12.5%.

`CCOc1cc2c(C#N)c(N3CCNCC3)nc(N)c2c(N)n1` was tested. Which inhibition did it give?
The inhibition was 65.4% (active).

How did the inhibition turn out when `Cc1cc(C(=O)c2cnc(/N=C/N(C)C)s2)c(F)cc1Cl` was run?
The inhibition was 93.5% (active).

`CCOC(=O)c1sc(N/N=C/c2cccc(C)c2)nc1C` was tested. Which inhibition did it give?
The inhibition was 7.8%.

For `CN1CCN(/N=C/c2nc(-c3cccc([N+](=O)[O-])c3)n3ccccc23)CC1`, which inhibition is on record?
The inhibition was 8.1%.

How did the inhibition turn out when `CCc1ccccc1NC(=O)c1cc(C2CC2)on1` was run?
The inhibition was -4.9%.

With `CN(Cc1ccncn1)C(=O)CC1C(=O)NCCN1Cc1cccc(Oc2ccccc2)c1` (stereo unspecified) as the compound, how does the inhibition read?
The inhibition was 4.2%.

How did the inhibition turn out when `Cc1cc2cc(C)c3nnc(SCC(=O)N4CCCc5ccccc54)n3c2cc1C` was run?
The inhibition was 12.3%.

`Cc1cccc(C)c1-n1cccc1/C=C1\SC(=S)N(c2cccc(C(=O)O)c2)C1=O` was tested. Which inhibition did it give?
Its inhibition is 1.3%.

For `O=C1CCCN1c1nccs1`, which inhibition is on record?
The inhibition was -4.2%.

Which inhibition does the source give for `Cc1cccc(C=Nc2ccc3c4c(cccc24)CC3)c1O` here?
The inhibition was 44.8%.

Which inhibition does the source give for `O=[N+]([O-])c1ccccc1-c1ccc(/C=N/n2cnnc2)o1` here?
The inhibition was 20.4%.

`COCc1[nH]nc2c1C(c1ccc(OC)cc1)C(C#N)=C(N)O2` (stereo unspecified) was tested. Which inhibition did it give?
The inhibition was 21.3%.

With `O=C(/C=C/c1c(Cl)cccc1Cl)NCCc1ccccc1` as the compound, how does the inhibition read?
The inhibition was -10%.

With `CC1CCN(Cc2c(O)ccc3c(=O)c(-c4nc5ccccc5s4)c(N)oc23)CC1` as the compound, how does the inhibition read?
Its inhibition is 11.2%.

For `COc1ccccc1-c1nnc(SCC(=O)O)n1-c1ccccc1`, which inhibition is on record?
The inhibition was 0.5%.

How did the inhibition turn out when `COc1ccc(NC(=S)NNC(=O)c2nnn(-c3ccccc3)c2C)cc1` was run?
The inhibition was -2%.

For `COc1cccc(C(=O)NC(C)C(c2cccs2)N2CCN(C)CC2)c1` (stereo unspecified), which inhibition is on record?
The inhibition was 4.2%.

`COC(=O)c1ccc(-c2nc(-c3ccc(Br)o3)no2)cc1` was tested. Which inhibition did it give?
Its inhibition is 10.6%.

`CC(C)(C)c1ccc(C(=O)CSc2n[nH]c(=O)[nH]c2=O)cc1` was tested. Which inhibition did it give?
The inhibition was -4.4%.

For `Cc1ccc(Nc2nnns2)cc1C`, which inhibition is on record?
The inhibition was 47.5%.

How did the inhibition turn out when `C=CCn1c(SCC(=O)c2cccs2)nnc1-c1cccc(OC)c1` was run?
Its inhibition is 11.5%.

Which inhibition does the source give for `Cc1cc(C)nc(N2CCCC(C(=O)Nc3nc4ccc(S(C)(=O)=O)cc4s3)C2)n1` (stereo unspecified) here?
The inhibition was 51.4% (active).

Which inhibition does the source give for `CNC(=O)c1ccccc1F` here?
The inhibition was 6.4%.

Which inhibition does the source give for `CC1(C)CNc2cc([N+](=O)[O-])ccc2S1` here?
The inhibition was 1.5%.

Which inhibition does the source give for `COc1ccc(S(=O)(=O)/N=C2/C=CC(=O)C(C)=C2C)cc1` here?
The inhibition was 14.5%.

Which inhibition does the source give for `NC(=S)Nc1cc2ccccc2c2ccccc12` here?
Its inhibition is 67.5% (active).

`CC(=O)Nc1nc(SCCCc2ccccc2)n[nH]1` was tested. Which inhibition did it give?
Its inhibition is -3.1%.

How did the inhibition turn out when `O=C(CN1CCN(c2ccc(F)cc2)CC1)Nc1ccc(-n2cnnn2)cc1` was run?
The inhibition was 3.3%.

`Cc1ccc2c(c1)cc(CN(Cc1ccc3c(c1)OCO3)S(=O)(=O)c1ccccc1)c1nnnn12` was tested. Which inhibition did it give?
Its inhibition is 12.1%.

For `CC(=O)c1ccc(Nc2cc(C)nc3ccc(C)cc23)cc1`, which inhibition is on record?
Its inhibition is 11.3%.

`O=C(C1CCCC1)N1CCC(CO)(Cc2ccccc2Cl)CC1` was tested. Which inhibition did it give?
Its inhibition is 0.9%.

`COc1ccc(NC(=O)C(c2ccccc2)N(C)C(=O)CNC(C)=O)cc1` (stereo unspecified) was tested. Which inhibition did it give?
Its inhibition is -1.1%.

Which inhibition does the source give for `CC(C)NC(=S)Nc1cccc2cnccc12` here?
The inhibition was -4.7%.

How did the inhibition turn out when `O=C(CN1C(=O)CCC1=O)c1ccc(-c2ccccc2)cc1` was run?
The inhibition was 5.6%.

`Cc1ccc(-n2nnc3c(=O)n(Cc4ccccn4)cnc32)cc1C` was tested. Which inhibition did it give?
Its inhibition is -5.8%.

Which inhibition does the source give for `O=C(Nc1ccc(N2CCCC2)c(Cl)c1)c1ccccc1[N+](=O)[O-]` here?
The inhibition was -3.5%.

For `O=C(NCc1ccccc1)c1cnc(-c2ccccn2)nc1C(F)(F)F`, which inhibition is on record?
The inhibition was -3.7%.

`CS(=O)(=O)N1CCN=C1SCc1ccc([N+](=O)[O-])cc1` was tested. Which inhibition did it give?
Its inhibition is -2.2%.

With `CNCc1ccccc1Sc1cc(O)ccc1O` as the compound, how does the inhibition read?
Its inhibition is 19.1%.

From PubChem BioAssay AID1209 (Sanford-Burnham Center for Chemical Genomics, 2008)
